{"source": "the supplement of paper PMC12636033", "note": "± gives the standard deviation of the averaged measurements. Whole data set: some 33,000 sequences, median “E-score (rank enrichment, -0.5 to 0.5)” near -0.0043, cut for the highest 2% near 0.24. The entries come from a sample that favours the highest values as a whole.", "data": [{"test_system": "2Sp-muMax20 (muMax20 with two 2,6-bis(methyl)pyridine Cys staples)", "assay": "PBM 8-mer E-score (E-score (rank enrichment, -0.5 to 0.5)); higher = stronger preferential binding", "description": "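Protein binding microarray (universal PBM chip covering all 10-mers in fixed probe flanks) with chemically synthesized human Max(13-93) bHLH-LZ analogs (not full-length Max) bearing noncanonical residues (hArg, Tha, Aib, Nle at 65) and aromatic Cys staples. Read-out per 8-mer (and its reverse complement): E-score (rank-based enrichment, -0.5 to 0.5) and Z-score of median probe intensity.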", "values": [{"sequence": "TGAATCAA", "PBM 8-mer E-score": "0.1418 ± 0.00071"}, {"sequence": "ACGCGCGC", "PBM 8-mer E-score": "0.206 ± 0.0084"}, {"sequence": "ACATATAA", "PBM 8-mer E-score": "0.333 ± 0.0052"}, {"sequence": "CAATTGGC", "PBM 8-mer E-score": "0.244 ± 0.016"}, {"sequence": "CTAAGCTA", "PBM 8-mer E-score": "-0.0343 ± 0.0085"}, {"sequence": "ATATTAAA", "PBM 8-mer E-score": "0.2641 ± 0.001"}, {"sequence": "AATACAAT", "PBM 8-mer E-score": "0.0568 ± 0.04"}, {"sequence": "CTCCCCCC", "PBM 8-mer E-score": "-0.0388 ± 0.051"}, {"sequence": "GCCCTCCA", "PBM 8-mer E-score": "-0.00293 ± 0.051"}, {"sequence": "ACTTAGCC", "PBM 8-mer E-score": "-0.0201 ± 0.091"}, {"sequence": "ATTCATTA", "PBM 8-mer E-score": "0.176 ± 0.007"}, {"sequence": "AATGAATC", "PBM 8-mer E-score": "-0.0131 ± 0.0047"}, {"sequence": "CTTATGCA", "PBM 8-mer E-score": "0.0234 ± 0.047"}, {"sequence": "AATAATAG", "PBM 8-mer E-score": "0.137 ± 0.084"}, {"sequence": "AACGCGGA", "PBM 8-mer E-score": "-0.162 ± 0.14"}, {"sequence": "AAAACATA", "PBM 8-mer E-score": "0.0989 ± 0.11"}, {"sequence": "ACACTTTG", "PBM 8-mer E-score": "0.0709 ± 0.076"}, {"sequence": "AGCTGGGA", "PBM 8-mer E-score": "-0.08 ± 0.019"}, {"sequence": "CGGTGTGC", "PBM 8-mer E-score": "-0.209 ± 0.041"}, {"sequence": "GACGAGCA", "PBM 8-mer E-score": "0.0874 ± 0.014"}, {"sequence": "TGATAAAA", "PBM 8-mer E-score": "0.145 ± 0.017"}, {"sequence": "ATTATAAG", "PBM 8-mer E-score": "0.28 ± 0.0046"}, {"sequence": "AAGGTGAT", "PBM 8-mer E-score": "0.157 ± 0.033"}, {"sequence": "TCGTGTCA", "PBM 8-mer E-score": "-0.0282 ± 0.02"}, {"sequence": "CTCATGAA", "PBM 8-mer E-score": "0.0567 ± 0.055"}, {"sequence": "CATATTGC", "PBM 8-mer E-score": "0.164 ± 0.033"}, {"sequence": "ATCGTAAT", "PBM 8-mer E-score": "0.238 ± 0.0064"}, {"sequence": "ATATCATG", "PBM 8-mer E-score": "0.147 ± 0.035"}, {"sequence": "CACGCGCG", "PBM 8-mer E-score": "0.261 ± 0.051"}, {"sequence": "ACGTTATC", "PBM 8-mer E-score": "0.034 ± 0.046"}, {"sequence": "AATATTAG", "PBM 8-mer E-score": "0.243 ± 0.026"}, {"sequence": "GTGGGGAA", "PBM 8-mer E-score": "0.277 ± 0.027"}, {"sequence": "ATCTAGTC", "PBM 8-mer E-score": "-0.00402 ± 0.0038"}, {"sequence": "ATTTGCCA", "PBM 8-mer E-score": "-0.024 ± 0.041"}, {"sequence": "GCAAAGCA", "PBM 8-mer E-score": "0.155 ± 0.058"}, {"sequence": "CACGTGAC", "PBM 8-mer E-score": "0.406 ± 0.011"}, {"sequence": "CATGCACC", "PBM 8-mer E-score": "0.161 ± 0.0063"}, {"sequence": "CGGGTACA", "PBM 8-mer E-score": "-0.205 ± 0.03"}, {"sequence": "GCGTCCAA", "PBM 8-mer E-score": "0.016 ± 0.062"}, {"sequence": "AGGAGAGA", "PBM 8-mer E-score": "-0.134 ± 0.081"}, {"sequence": "CTGTATAA", "PBM 8-mer E-score": "0.19 ± 0.035"}, {"sequence": "ATAATTAT", "PBM 8-mer E-score": "0.274 ± 0.062"}, {"sequence": "ATTTGGGC", "PBM 8-mer E-score": "0.119 ± 0.05"}, {"sequence": "ACGCATGG", "PBM 8-mer E-score": "0.13 ± 0.026"}, {"sequence": "CCTAAATA", "PBM 8-mer E-score": "0.125 ± 0.0015"}, {"sequence": "ATTAATGC", "PBM 8-mer E-score": "0.14 ± 0.0056"}, {"sequence": "AAAGCTGG", "PBM 8-mer E-score": "0.0243 ± 0.073"}, {"sequence": "TATCCCCA", "PBM 8-mer E-score": "0.239 ± 0.014"}, {"sequence": "ATGCTTTC", "PBM 8-mer E-score": "0.125 ± 0.017"}, {"sequence": "AATTGGGT", "PBM 8-mer E-score": "0.2483 ± 0.0021"}, {"sequence": "ATACATTC", "PBM 8-mer E-score": "0.2884 ± 0.0017"}, {"sequence": "GAACGCAC", "PBM 8-mer E-score": "-0.0274 ± 0.025"}, {"sequence": "GTTACATA", "PBM 8-mer E-score": "0.106 ± 0.096"}, {"sequence": "ATAAATAC", "PBM 8-mer E-score": "0.264 ± 0.019"}, {"sequence": "CGCGCGCC", "PBM 8-mer E-score": "0.243 ± 0.006"}, {"sequence": "ACGCACGC", "PBM 8-mer E-score": "0.157 ± 0.12"}, {"sequence": "ATTAAATA", "PBM 8-mer E-score": "0.0773 ± 0.0041"}, {"sequence": "CCAGAGAC", "PBM 8-mer E-score": "-0.05 ± 0.076"}, {"sequence": "ACTAGAAC", "PBM 8-mer E-score": "0.0769 ± 0.048"}, {"sequence": "ACTCCCCT", "PBM 8-mer E-score": "0.182 ± 0.027"}, {"sequence": "CCTTTAAC", "PBM 8-mer E-score": "-0.0714 ± 0.012"}, {"sequence": "AAACGCGT", "PBM 8-mer E-score": "-0.0801 ± 0.023"}, {"sequence": "CGCCTTCA", "PBM 8-mer E-score": "-0.00719 ± 0.17"}, {"sequence": "AAACGAGG", "PBM 8-mer E-score": "0.0592 ± 0.027"}, {"sequence": "CACCAACA", "PBM 8-mer E-score": "0.106 ± 0.0083"}, {"sequence": "ACCTAAGT", "PBM 8-mer E-score": "-0.0381 ± 0.043"}, {"sequence": "CACGAAAC", "PBM 8-mer E-score": "0.164 ± 0.018"}, {"sequence": "ACATAGCT", "PBM 8-mer E-score": "-0.143 ± 0.0071"}, {"sequence": "AAAATAGA", "PBM 8-mer E-score": "0.242 ± 0.0042"}, {"sequence": "ATAACTTA", "PBM 8-mer E-score": "0.14 ± 0.043"}, {"sequence": "ACTTTATC", "PBM 8-mer E-score": "-0.0354 ± 0.037"}, {"sequence": "ACGTGAAC", "PBM 8-mer E-score": "0.0294 ± 0.091"}, {"sequence": "CTAATGTA", "PBM 8-mer E-score": "0.0902 ± 0.11"}, {"sequence": "GTCCATCA", "PBM 8-mer E-score": "-0.0683 ± 0.092"}, {"sequence": "ATTATGCC", "PBM 8-mer E-score": "0.128 ± 0.012"}, {"sequence": "ATCACGTC", "PBM 8-mer E-score": "0.0413 ± 0.035"}, {"sequence": "GCTTAGTA", "PBM 8-mer E-score": "0.0418 ± 0.019"}, {"sequence": "ATGGAGGG", "PBM 8-mer E-score": "0.168 ± 0.038"}, {"sequence": "AGATCTTG", "PBM 8-mer E-score": "0.152 ± 0.051"}, {"sequence": "CCAGAGCC", "PBM 8-mer E-score": "0.0426 ± 0.067"}, {"sequence": "ATAACGTA", "PBM 8-mer E-score": "0.107 ± 0.085"}, {"sequence": "ATCCCCAG", "PBM 8-mer E-score": "0.0388 ± 0.058"}, {"sequence": "AAGCGCTC", "PBM 8-mer E-score": "0.0083 ± 0.034"}, {"sequence": "ATGATGTC", "PBM 8-mer E-score": "0.14 ± 0.091"}, {"sequence": "ACCGCAAA", "PBM 8-mer E-score": "-0.161 ± 0.043"}, {"sequence": "TGATATAA", "PBM 8-mer E-score": "0.232 ± 0.064"}]}]}
